From PubChem BioAssay (Tox21)
Values joined by “and” are separate entries in the source; they are usually repeats but may differ in a detail not shown here. Identical values can stand only once. Inconclusive results are not listed. A structure can be active in one record and inactive in another. Active and inactive are the calls of the source. Calls come from the whole dose curve.

Assay: qHTS assay for small molecule agonists of the p53 signaling pathway - cell viability (AID 651633); note: nearly all actives have a fitted effect of over 30% in size;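 for activity change, negative = cytotoxicity: p53RE-bla HCT reporter cells with a stable beta-lactamase p53 reporter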
Details: p53RE-bla HCT-116 viability, ATP luminescence, 16 h; series mostly up to 83.3 µM; activity change, negative = cytotoxicity: at the top concentration
Text: National Center for Advancing Translational Sciences [NCATS]
NIH Chemical Genomics Center [NCGC]
U.S. Environmental Protection Agency [EPA]
National Institutes of Environmental Health Sciences [NIEHS]
National Toxicology Program [NTP]
U.S. Food and Drug Administration [FDA]
p53, a tumor suppressor protein, is activated following cellular insult, including DNA damage and other cellular stresses. The activation of p53 regulates cell fate by inducing DNA repair, cell cycle arrest, apoptosis, or cellular senescence. The activation of p53, therefore, is a good indicator of DNA damage and other cellular stresses. […] The activation of the reporter gene under culture conditions can be detected by fluorescence intensity. This cell line was used to screen the Tox21 compound library in a 1536-well plate format and to identify agonists that activate the p53 signaling pathway.
Tox21 Assay Protocol Summary:
The p53RE-bla cells were dispensed at 4,000 cells/5 ul/well in 1536-well black wall/clear bottom plates using a Multidrop dispenser. After the assay plates were incubated at a 37 C/5% CO2 incubator for 5 hours, 23 nL of compounds dissolved in DMSO, positive controls or DMSO only was transferred to the assay plate by a pin tool. The plates were incubated at 37 C for 16 hours. After 1 uL of LiveBLAzerTM B/G FRET substrate was added using a Flying Reagent Dispenser, the plates were incubated at room temperature for 2 hours, and fluorescence intensity was measured by an Envision plate reader.
For cell viability readout that measures cytotoxicity, 4 ul/well of CellTiter-Glo reagent was added into the assay plates using a Flying Reagent Dispenser. After 30 min incubation at room temperature, the luminescence intensity in the plates was measured using a ViewLux plate reader.
% is set by controls: 0 for no effect and ±100 for the full control effect; potency is the fitted concentration of half-maximal effect.

Structure (SMILES)	Potency	activity change, negative = cytotoxicity
NC(=O)CC[C@@H]1NC(=O)[C@H](Cc2ccccc2)NC(=O)[C@H](Cc2ccc(O)cc2)NC(=O)CCSSC[C@@H](C(=O)N2CCC[C@H]2C(=O)N[C@@H](CCCN=C(N)N)C(=O)NCC(N)=O)NC(=O)[C@H](CC(N)=O)NC1=O	inactive	–
CCCCCCCCCCCCCCCS(=O)(=O)Oc1ccccc1	–	-13.3% (inactive)
O=c1cc(-c2ccc(O)cc2)oc2cc(O)cc(O)c12	inactive and 54.5 µM (active)	–
O=c1c(-c2ccccc2)c1-c1ccccc1	13.3 µM (active)	–
CNCc1cc(F)ccc1Oc1ccc(Cl)c(Cl)c1	–	-17.6% (inactive)
CCCC(C)c1ccccc1O (stereo not given)	–	-19.2% (inactive)
O=C(Oc1cccc2cccnc12)c1ccccc1	–	-14.3% (inactive)
CCOc1nc2cccc(C(=O)OC(C)OC(=O)OC3CCCCC3)c2n1Cc1ccc(-c2ccccc2-c2nn[nH]n2)cc1 (stereo not given)	12.2 µM (active)	–
CCCCCCC[N+](CC)(CC)CCCCc1ccc(Cl)cc1	–	-18.2% [at 39.1 µM] (inactive)
CCCCCOC(=O)CCCC	–	6.93% (inactive)
S=c1[nH]c2ccccc2s1	inactive	–
CCCN(CCC)c1c([N+](=O)[O-])cc(C(F)(F)F)c(N)c1[N+](=O)[O-]	30.5 µM (active)	–
Fc1ccc([C@@H]2CCNC[C@H]2COc2ccc3c(c2)OCO3)cc1	33.5 µM (active)	–
CCOC(=O)O[C@]1(C(=O)OCCl)CC[C@H]2[C@@H]3CCC4=CC(=O)C=C[C@]4(C)[C@H]3[C@@H](O)C[C@@]21C	–	8.58% (inactive)
O=C1Cc2cc(CCN3CCN(c4nsc5ccccc45)CC3)c(Cl)cc2N1	inactive and 23.7 µM (active)	–
CCCCCCCCS(=O)C(C)Cc1ccc2c(c1)OCO2 (stereo not given)	–	-19.4% [at 95.3 µM] (inactive)
NC(=O)N1C(=O)C(C(=O)c2cc(Cl)cs2)c2cc(F)c(Cl)cc21 (stereo not given)	1.37 µM (active)	–
Oc1c(Cl)cc(Cl)c2cccnc12	2.98 µM (active)	–
O=c1[nH]cnc2nc[nH]c12	–	8.08% (inactive)
C[C@H]1[C@H]2CC[C@H]3[C@@H]4CC=C5C[C@@H](N(C)C)CC[C@]5(C)[C@H]4CC[C@]23CN1C	–	9.08% (inactive)

Structure (SMILES)	Potency	activity change, negative = cytotoxicity
NC(=O)NS(=O)(=O)c1ccc(N)cc1	–	-11.1% (inactive)
CC(=O)SC[C@@H](Cc1ccccc1)C(=O)NCC(=O)OCc1ccccc1	–	10.2% [at 39.1 µM] (inactive)
CC(=O)S[C@@H]1CC2=CC(=O)CC[C@]2(C)[C@H]2CC[C@@]3(C)[C@@H](CC[C@@]34CCC(=O)O4)[C@H]12	inactive	–
CC(C)(C)c1ccc(C(=O)CCCN2CCC(OC(c3ccccc3)c3ccccc3)CC2)cc1	21.1 µM (active)	–
CC[C@@]1(O)C(=O)OCc2c1cc1n(c2=O)Cc2cc3c(CN(C)C)c(O)ccc3nc2-1	8.41 µM (active)	–
C[n+]1cc2c3c(ccc2c2ccc4cc5c(cc4c21)OCO5)OCO3	1.5 µM (active)	–
CC(C)(C)C(=O)OCOC(=O)[C@@H]1N2C(=O)[C@@H](NC(=O)[C@H](N)c3ccccc3)[C@H]2SC1(C)C	–	7.9% [at 39.1 µM] (inactive)
Cc1ccc(O)c(C(C)(C)C)c1	54.4 µM (active) and inactive	–
CC(C)(C)CC(C)(C)c1ccc(O)c(Cc2ccc(Cl)cc2Cl)c1	13.3 µM (active)	–
O=C(N/N=C/c1ccccc1O)c1ccncc1	3.76 µM (active)	–
N#CSc1ccc(N)c([N+](=O)[O-])c1	–	-23.1% [at 95.3 µM] (inactive)
C=C(C)C(=O)OCC(O)COc1ccc(C(C)(C)c2ccc(OCC(O)COC(=O)C(=C)C)cc2)cc1 (stereo not given)	54.5 µM (active)	–
CC(C)CCCCCCCCCCCCCCC(=O)O	61.1 µM (active)	–
O=C(c1ccc(O)cc1O)c1ccc(O)cc1O	inactive	–
C/C=C(\C)C(=O)OCc1ccccc1	–	4.75% (inactive)
COCCCC/C(=N\OCCN)c1ccc(C(F)(F)F)cc1	–	-13.6% (inactive)
CCC(C)(C)C1CCCCC1OC(C)=O (stereo not given)	–	10.4% (inactive)
CCCCC(CC)COP(=O)(O)OCC(CC)CCCC (stereo not given)	61.3 µM (active) and 27.3 µM (active)	–
CC[C@H](c1ccc(O)cc1)[C@@H](CC)c1ccc(O)cc1	inactive and 54.5 µM (active)	–
CCCC(=O)OC[C@@H](OC(=O)CCC)[C@@H](OC(=O)CCC)[C@H](Cn1c2nc(=O)[nH]c(=O)c-2nc2cc(C)c(C)cc21)OC(=O)CCC	–	-18% (inactive)
